# The entries come from a sample that favours hits as a whole.
# C diff HTS: C. difficile growth inhibitors, primary screen, HTS | actives 0.25% (n = 86,000) | Clostridium difficile clinical isolate growth, OD600, 24 h; active compounds read low | growth activity, negative = inhibition, % at 16 µg/mL (by protocol);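 active = mean growth activity at or below -80% and every replicate also at or below -80%; inconclusive = mean at or below -80% but some replicate above -80%; inactive = mean growth activity above -80%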;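 note: 0% = DMSO wells and -100% = levofloxacin 16 µg/mL wells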
# T cruzi growth-1: T. cruzi intracellular proliferation inhibitors, primary screen, cell-based, beta-gal Tulahuen parasites, NIH3T3 host, luminescence; actives 5.9% (n = 77,000); inhibition, % at 8.34 µM; T. cruzi beta-gal in NIH3T3, GalScreen luminescence, 90 h;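 active = mean inhibition above about 93%, with at least 55% of replicates each passing it, limit read from the data, passing the limit was not always enough; inconclusive = only one of those two conditions holds; inactive = neither condition holds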
# T cruzi growth-2: T. cruzi intracellular proliferation inhibitors, confirmation, cell-based, NIH3T3 host, beta-gal parasite, luminescence, cherry-pick; shares compounds with T cruzi growth-1; T. cruzi beta-gal in NIH3T3, GalScreen luminescence, 90 h; inhibition, % at 8.35 µM; actives 72% (n = 5,600); AID 651739, 2012;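 active = mean replicate inhibition above about 95% and at least 55% of replicates individually reaching it, limit read from the data; inconclusive = only one of the two criteria is met; inactive = neither criterion is met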
# T cruzi growth-3: inhibitors of intracellular T. cruzi replication, confirmation, NIH3T3 host cells, beta-gal parasites, cherry-pick, set 2. T. cruzi beta-gal in NIH3T3, GalScreen luminescence, 90 h. shares compounds with T cruzi growth-1. AID 651740, 2012. inhibition, % at 2.09 µM. actives 21% (n = 5,600);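 active = mean inhibition above about 95%, with at least 55% of replicates also reaching it, limit read from the data; inconclusive = meets just one of the two conditions; inactive = meets neither condition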;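 note: plate controls were neutral control median for no effect and positive control median for full effect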
# 3T3 cytotox: cytotoxicity in mouse NIH/3T3 fibroblasts, confirmation, cytotoxicity control for T. cruzi proliferation inhibitor project, cell-based, cherry-pick, single point; shares compounds with T cruzi growth-1; NIH/3T3 viability, CellTiter-Glo ATP luminescence, 90 h; cytotoxicity (signal decrease), % at 8.35 µM; actives 14% (n = 5,600);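 active = mean signal decrease across replicates above about 35% based on untreated-well scatter, with enough replicates individually passing, limit read from the data; inconclusive = no rule stated though some were filed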;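 note: 0% = median of neutral control wells and 100% = median of positive control wells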
# 3T3 cytotox 2: NIH/3T3 fibroblast cytotoxicity, confirmation, cytotoxicity control, cell-based, cherry-pick, single point, set 2; shares compounds with T cruzi growth-1; NIH/3T3 viability, CellTiter-Glo ATP luminescence, 90 h; inhibition, % at 24.9 µM; actives 56% (n = 5,600);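 active = mean loss of cell viability signal at or above a set limit, and enough replicates individually reaching it; inconclusive = meets only the mean limit or only the replicate share; inactive = meets neither condition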;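 note: 0% = median of neutral control wells and 100% = median of positive control wells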
# Starred values were filed as active, the others as inactive; u = inconclusive; x = no result given.
SMILES,C diff HTS,T cruzi growth-1,T cruzi growth-2,T cruzi growth-3,3T3 cytotox,3T3 cytotox 2
CCN(C[C@H]1[C@@H](c2ccccc2)[C@H](CO)N1C(=O)COC)S(C)(=O)=O,4.6,11.2,x,x,x,x
CO[C@H]1CN(C)C(=O)c2cc(NC(=O)Nc3cccc(Cl)c3)ccc2OC[C@H](C)N(C(=O)Nc2c(C)noc2C)C[C@H]1C,x,-21.2,x,x,x,x
Cc1noc(C)c1NC(=O)N(C)C[C@H]1Oc2c(cccc2N(C)C)C(=O)N([C@@H](C)CO)C[C@@H]1C,3.3,35.2,x,x,x,x
CN(C)CC#Cc1ccc([C@@H]2[C@H]3CN(C(=O)Nc4ccccc4F)CCCCN3[C@H]2CO)cc1,2.8,68.4,x,x,x,x
CCCC#Cc1cnc2c(c1)C(=O)N([C@H](C)CO)C[C@@H](C)[C@@H](CN(C)C(=O)Nc1cc(F)ccc1F)O2,4.2,14.4,x,x,x,x
CCCC(=O)Nc1ccc2c(c1)C(=O)N(C)C[C@H](OC)[C@@H](C)CN(CC1CCOCC1)[C@H](C)CO2,x,-37.6,x,x,x,x
CC(C)CC#Cc1ccc2c(c1)O[C@@H](CN(C)Cc1ccncc1)[C@H](C)CN([C@H](C)CO)S2(=O)=O,20.6,129.5*,92.9,105.0*,60.9*,104.4*
C[C@@H]1CN([C@H](C)CO)S(=O)(=O)c2ccc(C#Cc3ccccc3)cc2O[C@@H]1CN(C)C,9.0,27.6,x,x,x,x
Cc1noc(C)c1S(=O)(=O)Nc1ccc2c(c1)C(=O)N([C@H](C)CO)C[C@@H](C)[C@@H](CN(C)Cc1ccc3c(c1)OCO3)OCCCC[C@H](C)O2,2.6,104.0*,110.5*,65.3,9.5,34.2*
Cn1cnc(S(=O)(=O)N2CC[C@@H]3[C@H]2c2cc(-c4ccc(F)cc4)ccc2N[C@@H]3CO)c1,-6.2,62.0,x,x,x,x
COc1ccc(S(=O)(=O)N(C)C[C@@H]2OCCCC[C@H](C)Oc3ccc(NS(C)(=O)=O)cc3C(=O)N([C@H](C)CO)C[C@H]2C)cc1,8.6,-0.8,x,x,x,x
CCC(=O)N1CC[C@@H]2[C@H]1c1cc(-c3cccc(OC)c3)ccc1N(C)[C@H]2CO,4.0,90.4,x,x,x,x
COc1ccccc1-c1cnc2c(c1)C(=O)N([C@@H](C)CO)C[C@@H](C)[C@@H](CN(C)C(=O)c1ccncc1)O2,0.6,28.5,x,x,x,x
Cc1noc(C)c1NC(=O)N(C)C[C@H]1OCCCC[C@H](C)Oc2ccc(NC(=O)Cc3ccccc3)cc2C(=O)N([C@@H](C)CO)C[C@@H]1C,-3.4,-2.7,x,x,x,x
Cc1ccccc1S(=O)(=O)N1[C@H](C#N)[C@H](c2ccc(-c3ccc(F)cc3)cc2)[C@@H]1CO,21.0,92.2,x,x,x,x
CC(=O)Nc1ccc2c(c1)C(=O)N(C)[C@@H]1CC[C@H](CC(=O)Nc3cn(C)nc3C)O[C@H]1CO2,-6.9,16.6,x,x,x,x
COc1ccc(NC(=O)Nc2ccc3c(c2)C(=O)N([C@@H](C)CO)C[C@H](C)[C@H](CN(C)C)OCCCC[C@H](C)O3)cc1,-0.4,96.1*,64.1,-39.3,-10.3,3.6
CCCN1[C@H](C(=O)NCCCN2CCOCC2)[C@@H](CO)[C@@H]2Cn3c(ccc(-c4ccccc4)c3=O)[C@@H]21,3.2,9.4,x,x,x,x
COc1cccc(CNC(=O)c2cc3c(c(-c4cccc(-c5ccncc5)c4)n2)[C@H](CCO)N([S@@](=O)C(C)(C)C)C3)c1,x,99.7*,110.0*,92.7,-12.2,52.1*
C[C@H]1CN([C@@H](C)CO)C(=O)c2cccc(NC(=O)CCCCCC(=O)Nc3ccccc3N)c2O[C@H]1CN(C)S(=O)(=O)c1ccc(Cl)cc1,-6.4,100.6*,106.3*,76.2,-1.7,4.6
Cc1ccccc1S(=O)(=O)N1CC[C@@H]2[C@H]1c1cc(-c3cccc(F)c3)ccc1N(C)[C@H]2CO,25.1,46.0,x,x,x,x
N#C[C@H]1[C@H](c2ccc(C#CC3CC3)cc2)[C@H](CO)N1C(=O)Cc1ccccn1,-2.3,105.4*,104.4*,74.3,-3.4,3.4
N#C[C@@H]1[C@@H](c2ccc(C3=CCCC3)cc2)[C@@H](CO)N1C(=O)NC1CCCC1,-5.6,-17.3,x,x,x,x
C[C@@H]1CCCCO[C@H](CN(C)Cc2ccc3c(c2)OCO3)[C@H](C)CN([C@H](C)CO)C(=O)c2cc(NC(=O)c3ccncc3)ccc2O1,-2.4,114.2*,101.7*,14.7,-4.4,-9.2
CCc1cnc(N2[C@@H](C#N)[C@@H](c3ccc(C#CC(C)C)cc3)[C@@H]2CO)s1,-5.1,96.9*,100.7*,108.1*,26.0,74.1*
SMILES,C diff HTS,T cruzi growth-1,T cruzi growth-2,T cruzi growth-3,3T3 cytotox,3T3 cytotox 2
COc1cccc(C#Cc2ccc([C@@H]3[C@@H](CO)N(C(=O)C4CCC4)[C@H]3C#N)cc2)c1,-2.6,90.2,x,x,x,x
O=C(C[C@H]1C=C[C@H](NC(=O)CCN2CCCCC2)[C@H](CO)O1)Nc1nccs1,x,46.6,x,x,x,x
CS(=O)(=O)N1[C@H](C#N)[C@H](c2ccc(C#CC3CCCC3)cc2)[C@@H]1CO,-4.1,99.1*,102.9*,89.4,19.6,34.6*
COc1cccc(CN(C)C[C@@H]2OCc3ccccc3-c3ccccc3C(=O)N([C@@H](C)CO)C[C@@H]2C)c1,-8.0,48.9,x,x,x,x
CC(C)CC#Cc1ccc2c(c1)O[C@H](CN(C)Cc1ccccn1)[C@H](C)CN([C@@H](C)CO)S2(=O)=O,-5.2,125.8*,100.4*,51.8,22.2,104.2*
C[C@@H]1CN([C@@H](C)CO)C(=O)c2cccc(NS(=O)(=O)c3ccc(Cl)cc3)c2O[C@H]1CN(C)S(=O)(=O)c1ccc(Cl)cc1,-1.6,-4.9,x,x,x,x
O=C(Nc1ccc(Cl)cc1)N[C@@H]1CC[C@H](CCNC(=O)c2cc(Cl)cc(Cl)c2)O[C@@H]1CO,28.0,x,x,x,x,x
C[C@H]1CCCCO[C@@H](CN(C)S(=O)(=O)c2ccc(F)cc2)[C@@H](C)CN([C@@H](C)CO)C(=O)c2cc(NC(=O)Nc3ccc(F)cc3)ccc2O1,-0.5,95.8*,104.7*,99.2*,29.0,43.3*
C[C@@H]1CN([C@@H](C)CO)C(=O)Cc2cc(NS(C)(=O)=O)ccc2O[C@H]1CN(C)Cc1ccc(-c2ccccc2)cc1,26.9,88.0,x,x,x,x
CS(=O)(=O)N1CCCCN2[C@@H](CO)[C@@H](c3ccc(-c4cccc(C#N)c4)cc3)[C@@H]2C1,-6.3,-8.1,x,x,x,x
